Test results as given in PubChem BioAssay (NCATS).
Inconclusive results are not listed. Calls of active or inactive are those of the source. Unless noted, calls come from the whole dose curve; as a rule, active = well fitted curve in the direction sought with a large enough effect; inconclusive = small, poorly fitted or top-dose-only effect, or another doubt; inactive = no such curve, though single readings can be large; an effect the other way counts as inactive or inconclusive.

How the values were obtained:
[1] = biological target: T1, Hexokinase-4 (Homo sapiens) + Glucokinase regulatory protein (Homo sapiens) (UniProt P35557+Q14397); assay: qHTS assay for inhibitors of recombinant human GCK-GKRP interaction: Diaphorase-coupled assay (AID 743205)
Outline: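 Inhibitors of the GCK–GKRP complex relieve GKRP suppression of GCK, detected through a G6PDH–diaphorase cascade reducing resazurin. Human GST-GCK and FLAG-GKRP are used at 10 nM with 5 mM glucose and 0.4 mM ATP.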

[2] = biological target: T1, Hexokinase-4 (Homo sapiens) + Glucokinase regulatory protein (Homo sapiens); assay: qHTS assay for inhibitors of recombinant human GCK-GKRP interaction: ADP-Glo assay (AID 743206);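 note: plate controls were DMSO plus enzyme for no effect and no enzyme for full effect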
Outline: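 GST-GCK and FLAG-GKRP (15 nM each in the dispensed mix, with 2 uM S6P) react with 0.4 mM ATP and 5 mM glucose (final) in Hepes pH 7.6 for 60 min at room temperature. ADP is measured by ADP-Glo luminescence.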

[3] = qHTS assay for measurement of the activity of small molecule inhibitors on Zika virus induced Caspase-3 activity in human iPSC derived neural progenitor cells (hNPCs) (AID 1224857); note: % of control where 0% means no effect; nearly all actives have a fitted effect of over 65% in size
Outline: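 Cells were plated at 350 per well and grown 16 to 20 hours. Compound pretreatment lasted one hour, after which ZIKV (2 FFU/cell) was added for 6 hours. Percent inhibition was normalized between uninfected and infected controls.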

[4] = qHTS assay for measurement of the activity of small molecule inhibitors on Zika virus induced Caspase-3 activity in human astrocytoma cells (AID 1224859);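 note: plate controls were ZIKV-infected untreated cells for no effect and uninfected cells for full effect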
Outline: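 Percent inhibition of virus-induced caspase-3/7 signal is calculated against uninfected and ZIKV-infected control cells. Cells are SNB-19, infected at 2 FFU/cell for 6 h after 1 h compound exposure.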

[5] = Natriuretic polypeptide receptor (hNpr1) antagonism - Pilot counterscreen GloSensor control cell line (AID 1347045; calls by dose curve; note: potency is the fitted concentration of half-maximal effect)
Outline: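 HEK293 cells carrying the GloSensor cGMP sensor (GIP/pGS-40F) were loaded with 2% GloSensor reagent for 2 h, exposed to compounds for 30 min, and then stimulated with 50 uM sodium nitroprusside for 20 min at room temperature.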

[6] = biological target: Atrial natriuretic peptide receptor 1 (Homo sapiens) (UniProt P16066); assay: Natriuretic polypeptide receptor (hNpr1) antagonism - Pilot screen (AID 1347049; calls by dose curve;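 note: agonist-evoked cGMP luminescence read 20 min after hNppA addition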; note: potency is the fitted concentration of half-maximal effect)
Outline: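 HEK293 cells co-expressing hNpr1 and the GloSensor pGS-40F cGMP luciferase sensor were preloaded with 2% GloSensor reagent for 2 h. Compounds were added for 30 min at room temperature, then cells were stimulated with 0.1 nM hNppA for 20 min before luminescence readout.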

[7] = biological target: Atrial natriuretic peptide receptor 2 (Homo sapiens) (UniProt P20594); assay: Natriuretic polypeptide receptor (hNpr2) antagonism - Pilot subtype selectivity assay (AID 1347050; calls by dose curve; note: potency is the fitted concentration of half-maximal effect)
Outline: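 cGMP-sensor HEK293/hNpr2 cells; 2% GloSensor reagent 2 h RT; compounds 30 min; baseline luminescence read; 1 nM hNppC agonist 20 min RT; final luminescence read by CCD camera. Antagonism = reduced post-agonist signal.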

[8] = biological target: T1, Hexokinase-4 (Homo sapiens) + Glucokinase regulatory protein (Homo sapiens); assay: qHTS assay for inhibitors of recombinant human GCK-GKRP interaction: HTRF assay (AID 743207);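 note: 0% = DMSO with GCK present and -100% = DMSO wells lacking GCK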
Outline: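 Steps: dispense GCK–GKRP complex (5 nM each, GST- and FLAG-tagged) with 2 uM S6P; pin in compounds; add XL665/Eu-cryptate-labelled antibodies; incubate 60 min at room temperature; read time-resolved FRET at 665 and 615 nm.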

[9] = qHTS Assay for Identifying Gametocytocidal Compounds (AID 743244);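 note: % is set by controls: 0 for no effect and ±100 for the full control effect; actives lower the fluorescent signal which means gametocytes are killed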; conditions: P. falciparum 3D7 stage III-V gametocytes, alamarBlue, 72 h; max response: active compounds read low
Outline: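 3D7 gametocytes, stages III–V, 20,000/well; cpd 72 h, 37 °C/5% CO2; + alamarBlue 24 h; fluor. Ex 525/Em 598.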

[10] = P-glycoprotein substrates identified in KB-3-1 adenocarcinoma cell line, qHTS therapeutic library screen (AID 1346986); note: nearly all actives have a fitted effect of over 60% in size;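 note: potency is the fitted concentration of half-maximal effect; potency is for cytotoxicity meaning loss of cell viability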
Outline: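 KB-3-1 parental cells and P-gp-overexpressing KB-8-5-11 (colchicine omitted during assay) plated at 500 cells/well, dosed in dose-response, incubated 72 h at 37 degree C. CellTiter-Glo luminescence read; KB-8-5-11 also tested with tariquidar.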

[11] = P-glycoprotein substrates identified in KB-8-5-11 adenocarcinoma cell line, qHTS therapeutic library screen (AID 1346987); note: nearly all actives have a fitted effect of over 65% in size
Outline: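 KB-8-5-11: colchicine-selected sub-line of KB-3-1 over-expressing P-gp; assay medium lacked colchicine. 72 h drug exposure at 37 degree C, CellTiter-Glo.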

Atrial natriuretic peptide receptor 1 (Homo sapiens), sequence (P16066 whole entry, looked up): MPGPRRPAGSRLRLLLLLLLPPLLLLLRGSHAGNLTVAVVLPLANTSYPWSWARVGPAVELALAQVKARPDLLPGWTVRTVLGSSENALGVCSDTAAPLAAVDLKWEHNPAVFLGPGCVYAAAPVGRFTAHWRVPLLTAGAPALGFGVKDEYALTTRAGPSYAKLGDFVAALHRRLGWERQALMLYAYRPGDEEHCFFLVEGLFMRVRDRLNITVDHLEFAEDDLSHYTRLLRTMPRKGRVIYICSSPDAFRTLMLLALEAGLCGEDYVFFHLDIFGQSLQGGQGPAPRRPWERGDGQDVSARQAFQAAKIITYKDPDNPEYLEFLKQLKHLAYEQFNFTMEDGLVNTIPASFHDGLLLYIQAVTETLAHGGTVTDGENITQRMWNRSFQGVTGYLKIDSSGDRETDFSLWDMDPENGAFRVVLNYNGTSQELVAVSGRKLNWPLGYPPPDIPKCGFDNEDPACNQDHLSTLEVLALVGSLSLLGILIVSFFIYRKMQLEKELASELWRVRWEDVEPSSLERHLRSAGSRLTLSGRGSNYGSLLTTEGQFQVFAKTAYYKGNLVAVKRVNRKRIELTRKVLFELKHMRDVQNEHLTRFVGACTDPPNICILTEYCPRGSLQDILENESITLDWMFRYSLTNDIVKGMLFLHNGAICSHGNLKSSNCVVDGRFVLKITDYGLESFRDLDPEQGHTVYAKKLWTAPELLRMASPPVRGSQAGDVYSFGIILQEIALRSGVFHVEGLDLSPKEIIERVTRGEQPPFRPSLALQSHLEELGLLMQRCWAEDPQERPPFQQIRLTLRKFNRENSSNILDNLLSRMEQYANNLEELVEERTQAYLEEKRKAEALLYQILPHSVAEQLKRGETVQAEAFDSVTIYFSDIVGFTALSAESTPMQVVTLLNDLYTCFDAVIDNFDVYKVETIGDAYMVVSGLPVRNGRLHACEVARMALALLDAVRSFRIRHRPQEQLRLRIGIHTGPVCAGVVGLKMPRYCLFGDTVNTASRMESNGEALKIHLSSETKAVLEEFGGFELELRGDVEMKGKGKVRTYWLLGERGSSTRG
T1 sequence (P35557 whole entry, looked up): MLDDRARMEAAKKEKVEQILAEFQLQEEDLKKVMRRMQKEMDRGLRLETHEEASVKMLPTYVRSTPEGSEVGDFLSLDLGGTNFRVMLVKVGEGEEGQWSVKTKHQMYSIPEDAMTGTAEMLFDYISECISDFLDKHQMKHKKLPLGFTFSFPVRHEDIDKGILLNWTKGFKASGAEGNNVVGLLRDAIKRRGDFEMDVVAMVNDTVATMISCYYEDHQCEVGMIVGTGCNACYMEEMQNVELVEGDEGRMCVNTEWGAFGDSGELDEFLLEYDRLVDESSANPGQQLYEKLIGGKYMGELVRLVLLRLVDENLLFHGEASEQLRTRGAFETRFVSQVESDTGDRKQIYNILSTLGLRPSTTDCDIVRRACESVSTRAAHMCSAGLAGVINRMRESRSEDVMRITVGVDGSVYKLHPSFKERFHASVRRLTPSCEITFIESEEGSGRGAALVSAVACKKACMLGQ
T1 sequence (Q14397 whole entry, looked up): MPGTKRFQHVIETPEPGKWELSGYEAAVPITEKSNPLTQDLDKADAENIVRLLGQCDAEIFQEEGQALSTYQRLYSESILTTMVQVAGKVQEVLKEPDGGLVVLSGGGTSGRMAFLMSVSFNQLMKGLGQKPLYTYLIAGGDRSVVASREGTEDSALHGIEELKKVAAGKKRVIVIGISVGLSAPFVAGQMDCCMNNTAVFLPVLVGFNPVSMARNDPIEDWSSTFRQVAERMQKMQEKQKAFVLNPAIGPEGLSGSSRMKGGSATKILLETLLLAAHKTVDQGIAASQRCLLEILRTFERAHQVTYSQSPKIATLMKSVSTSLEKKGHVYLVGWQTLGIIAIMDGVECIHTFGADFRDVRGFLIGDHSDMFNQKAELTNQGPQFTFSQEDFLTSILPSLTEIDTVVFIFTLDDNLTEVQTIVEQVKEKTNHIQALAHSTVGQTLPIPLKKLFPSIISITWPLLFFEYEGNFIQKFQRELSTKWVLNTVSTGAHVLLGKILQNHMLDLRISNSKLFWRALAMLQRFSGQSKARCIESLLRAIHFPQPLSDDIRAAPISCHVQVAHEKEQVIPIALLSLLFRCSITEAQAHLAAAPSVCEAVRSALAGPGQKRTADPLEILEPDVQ
Atrial natriuretic peptide receptor 2 (Homo sapiens), sequence (P20594 whole entry, looked up): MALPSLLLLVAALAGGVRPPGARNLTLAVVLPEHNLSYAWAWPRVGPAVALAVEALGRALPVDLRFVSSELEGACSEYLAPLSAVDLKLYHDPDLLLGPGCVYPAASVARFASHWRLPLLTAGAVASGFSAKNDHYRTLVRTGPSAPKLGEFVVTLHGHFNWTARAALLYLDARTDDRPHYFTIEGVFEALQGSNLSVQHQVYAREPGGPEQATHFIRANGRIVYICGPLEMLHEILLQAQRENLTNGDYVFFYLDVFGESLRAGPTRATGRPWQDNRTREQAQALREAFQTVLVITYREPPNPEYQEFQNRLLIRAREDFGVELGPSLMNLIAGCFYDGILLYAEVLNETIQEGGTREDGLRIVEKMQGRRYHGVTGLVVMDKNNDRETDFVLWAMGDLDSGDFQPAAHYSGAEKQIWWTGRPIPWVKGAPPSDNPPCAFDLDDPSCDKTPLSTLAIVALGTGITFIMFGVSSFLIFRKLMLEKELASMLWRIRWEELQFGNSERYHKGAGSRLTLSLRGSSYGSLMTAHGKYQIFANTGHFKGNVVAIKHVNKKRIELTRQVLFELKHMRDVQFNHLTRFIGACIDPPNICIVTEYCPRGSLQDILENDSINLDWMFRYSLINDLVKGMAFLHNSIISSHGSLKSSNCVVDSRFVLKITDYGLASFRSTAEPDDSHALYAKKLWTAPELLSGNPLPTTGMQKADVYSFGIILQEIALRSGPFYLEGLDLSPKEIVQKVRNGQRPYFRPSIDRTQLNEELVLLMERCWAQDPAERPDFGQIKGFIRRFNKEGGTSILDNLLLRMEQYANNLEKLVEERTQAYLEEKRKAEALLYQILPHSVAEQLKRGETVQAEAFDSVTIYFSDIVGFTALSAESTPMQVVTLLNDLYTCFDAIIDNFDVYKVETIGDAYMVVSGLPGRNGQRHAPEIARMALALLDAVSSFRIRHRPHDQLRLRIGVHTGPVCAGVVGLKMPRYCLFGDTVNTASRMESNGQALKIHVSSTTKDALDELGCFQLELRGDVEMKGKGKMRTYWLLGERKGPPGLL

Nc1ccc(-c2nc3ccc(-c4nc5ccc(N)cc5[nH]4)cc3[nH]2)cc1
inactive: Potency [1] | Potency [2] | Potency [3] | Potency [4] | Potency [5] | Potency [6] | Potency [7]

N#C/C(=C\c1ccc(O)c(O)c1)C(=O)NCCCNC(=O)/C(C#N)=C/c1ccc(O)c(O)c1
inactive: Potency [2] | Potency [8] | max response [9] 5.33% | Potency [3] | Potency [4] | Potency [10] | Potency [11] | Potency [5] | Potency [6] | Potency [7]

O[Si](CCCN1CCCCC1)(c1ccc(F)cc1)C1CCCCC1 (centres undefined)
inactive: Potency [1] | Potency [2] | Potency [8] | Potency [3] | Potency [4] | Potency [5] | Potency [6] | Potency [7]

Cc1cccc(C2CN(C)CCc3c2cc(O)c(O)c3Cl)c1 (centres undefined)
inactive: Potency [1] | Potency [2] | Potency [8] | Potency [3] | Potency [4] | Potency [5] | Potency [6] | Potency [7]

NC(Cc1cccc(-c2ccccc2CP(=O)(O)O)c1)C(=O)O (centres undefined)
inactive: Potency [1] | Potency [2] | Potency [8] | Potency [3] | Potency [4] | Potency [5] | Potency [6] | Potency [7]

NC(=O)c1cc[n+](CC2=C(C(=O)O)N3C(=O)[C@@H](NC(=O)[C@@H](c4ccccc4)S(=O)(=O)[O-])[C@H]3SC2)cc1
inactive: Potency [1] | Potency [2] | Potency [8] | Potency [3] | Potency [4] | Potency [5] | Potency [6] | Potency [7]

CC(=O)NCCc1c[nH]c2ccc(O)cc12
inactive: Potency [1] | Potency [2] | Potency [8] | Potency [3] | Potency [4] | Potency [10] | Potency [11] | Potency [5] | Potency [6]

CCCCCCCCCC(=O)NC(CN1CCOCC1)[C@H](O)c1ccccc1 (some centres undefined)
inactive: Potency [1] | Potency [2] | Potency [8] | Potency [3] | Potency [4] | Potency [5] | Potency [6] | Potency [7]

NCC(O)c1ccc(O)c(O)c1 (centres undefined)
inactive: Potency [1] | Potency [2] | Potency [8] | Potency [3] | Potency [4] | Potency [5] | Potency [6] | Potency [7]

CC[n+]1c(/C=C/C=C2/N(C)c3ccccc3C2(C)C)sc2ccccc21
inactive: Potency [1] | Potency [2] | Potency [3] | Potency [4]
active: Potency [5] 0.233 µM | Potency [6] 0.213 µM | Potency [7] 0.233 µM

CC(=O)NNC(=O)N1Cc2ccccc2Oc2ccc(Cl)cc21
inactive: Potency [1] | Potency [2] | Potency [8] | Potency [3] | Potency [4] | Potency [5] | Potency [6] | Potency [7]

Cc1nc(N=Nc2cc(S(=O)(=O)O)c3cc([N+](=O)[O-])cc(S(=O)(=O)O)c3c2)c(COP(=O)(O)O)c(C=O)c1O
inactive: Potency [1] | Potency [2] | Potency [3] | Potency [4] | Potency [5] | Potency [6] | Potency [7]

O=C1Cc2c([nH]c3ccc(Br)cc23)-c2ccccc2N1
inactive: Potency [1] | Potency [2] | Potency [8] | Potency [3] | Potency [4]
active: Potency [10] 11.6 µM

O=c1[nH]c(=O)c2nc3ccccc3nc2[nH]1
inactive: Potency [1] | Potency [2] | Potency [8] | Potency [3] | Potency [4] | Potency [5] | Potency [6] | Potency [7]

NC(=Nc1ccccc1)NC(=O)c1nc(Cl)c(N)nc1N
inactive: Potency [1] | Potency [2] | Potency [8] | Potency [3] | Potency [4] | Potency [5] | Potency [6] | Potency [7]

C=C1C[C@@]23CC[C@H]4[C@@](C)(CCC[C@@]4(C)C(=O)OC4OC(CO)C(O)C(O)C4O)[C@@H]2CC[C@]1(OC1OC(CO)C(O)C(O)C1OC1OC(CO)C(O)C(O)C1O)C3 (some centres undefined)
inactive: Potency [1] | Potency [2] | Potency [8] | Potency [3] | Potency [4] | Potency [5] | Potency [6] | Potency [7]

COc1cc(CNC(=O)CCCCCCC(C)C)ccc1O
inactive: Potency [1] | Potency [2] | Potency [8] | Potency [3] | Potency [4] | Potency [5] | Potency [6] | Potency [7]

O=C(N[C@@H](Cc1ccccc1)C(=O)CCl)OCc1ccccc1
active: Potency [5] 3.29 µM | Potency [6] 10.7 µM | Potency [7] 4.14 µM
inactive: Potency [1] | Potency [2] | Potency [8] | Potency [3] | Potency [4]

CN(C)CCCc1cc(C(=O)Nc2ccc(-c3ccncc3)cc2)ccc1O
inactive: Potency [1] | Potency [2] | Potency [8] | Potency [3] | Potency [4] | Potency [5] | Potency [6] | Potency [7]

COc1ccc(NC(=O)c2ccc(-c3ccc(-c4noc(C)n4)cc3C)cc2)cc1N1CCN(C)CC1
inactive: Potency [1] | Potency [2] | Potency [8] | Potency [3] | Potency [4] | Potency [5] | Potency [6] | Potency [7]

N#Cc1cc([N+](=O)[O-])c2sc(C(N)=O)[n+]([O-])c2c1
active: Potency [5] 14.7 µM
inactive: Potency [1] | Potency [2] | Potency [8] | Potency [3] | Potency [4] | Potency [10] | Potency [11] | Potency [6] | Potency [7]

COc1cc(C(O)CO)ccc1O (centres undefined)
inactive: Potency [1] | Potency [2] | Potency [8] | Potency [3] | Potency [4] | Potency [5] | Potency [6] | Potency [7]

COc1ccc2c(c1)c(CC(=O)O)c(C)n2Cc1ccc(Cl)cc1
inactive: Potency [1] | Potency [2] | Potency [8] | Potency [3] | Potency [4] | Potency [5] | Potency [6] | Potency [7]
